From PubChem BioAssay (EPA / NIEHS)
Active and inactive are the calls of the source. How the source made its calls: active means hit-call score of the fitted dose curve at least 0.9, where 1 is the maximum; inactive means score below 0.9.

Experiments:
Settings in all cases: mRNA level, 48 h; actives raise or lower the signal
[1] = read-out: Bcl-2 (BID) gene, BID (gene 637); experiment: LTEA_HepaRG_BID: Life Technologies and Expression Analysis (LTEA) Assay for Bcl-2 (BID) gene using HepaRG (AID 2283476)
Method in brief: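 Gain or loss of BID expression is fitted relative to 0.5% DMSO vehicle. Human HepaRG liver cells received a 48 h chemical exposure over an eight-point concentration range.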

Caspase-3 (Homo sapiens) = Caspase-3 (Homo sapiens) (UniProt P42574); experiment: LTEA_HepaRG_CASP3: Life Technologies and Expression Analysis (LTEA) Assay for cysteine-aspartic acid protease (CASP3) using HepaRG (AID 2283477)
Sequence of Caspase-3 (Homo sapiens) (P42574 whole entry, looked up): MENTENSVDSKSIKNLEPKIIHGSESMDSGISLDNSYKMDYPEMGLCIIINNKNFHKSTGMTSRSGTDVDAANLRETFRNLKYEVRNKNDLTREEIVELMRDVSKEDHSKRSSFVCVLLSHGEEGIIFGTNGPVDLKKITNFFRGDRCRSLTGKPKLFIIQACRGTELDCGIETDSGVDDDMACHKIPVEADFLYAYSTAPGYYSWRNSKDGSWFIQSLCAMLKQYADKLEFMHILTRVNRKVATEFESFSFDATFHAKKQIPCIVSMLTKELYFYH
Method in brief: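 Transcript-level assay: CASP3 mRNA in human HepaRG after 48 h treatment, eight half-log concentrations from 100 uM in 0.5% DMSO, quantified by qRT-PCR.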

[2] = read-out: Cytochrome P450 (CYP1A2), CYP1A2 (gene 1544); experiment: LTEA_HepaRG_CYP1A2: Life Technologies and Expression Analysis (LTEA) Assay for Cytochrome P450 (CYP1A2) using HepaRG (AID 2283479)
Method in brief: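 In duplicate wells, HepaRG cultures maintained in 0.5% DMSO were treated 48 h across an 8-point, half-log series topping at 100 uM; phenobarbital (1 mM) served as induction control. Expression was read by qRT-PCR.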

[3] = read-out: cysteine-aspartic acid protease (CASP8), CASP8 (gene 841); experiment: LTEA_HepaRG_CASP8: Life Technologies and Expression Analysis (LTEA) Assay for cysteine-aspartic acid protease (CASP8) using HepaRG (AID 2283480)
Method in brief: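 Differentiated HepaRG cells in serum-free induction medium, 48 h exposure, eight-point half-log series from 100 uM in 0.5% DMSO, duplicates. CASP8 mRNA by qRT-PCR, normalized to ACTB, GAPDH, POLR2A; bidirectional fit versus DMSO.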

[4] = read-out: Cytochrome P450 (CYP2B6), CYP2B6 (gene 1555); experiment: LTEA_HepaRG_CYP2B6: Life Technologies and Expression Analysis (LTEA) Assay for Cytochrome P450 (CYP2B6) using HepaRG (AID 2283481)
Method in brief: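 Human HepaRG, 48 h dosing, 0.5% DMSO vehicle, top dose 100 uM. CYP2B6 transcript by qRT-PCR, housekeeping-normalized, bidirectional curve fit.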

[5] = read-out: Cytochrome P450 2C19 (Homo sapiens) (UniProt P33261); experiment: LTEA_HepaRG_CYP2C19: Life Technologies and Expression Analysis (LTEA) Assay for CYP2C19 using HepaRG (AID 2283482)
Method in brief: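 Endpoint: CYP2C19 mRNA change, bidirectional fit vs 0.5% DMSO. Cells: HepaRG, 48 h exposure, eight-point series topping at 100 uM. Quantitation: qRT-PCR normalized to ACTB, GAPDH, POLR2A.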

CYP2C8 (gene 1558) = experiment: LTEA_HepaRG_CYP2C8: Life Technologies and Expression Analysis (LTEA) Assay for CYP2C8 using HepaRG (AID 2283483)
Method in brief: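 Differentiated HepaRG cells in serum-free induction medium exposed 48 h in duplicate to 8 half-log concentrations from 100 uM in 0.5% DMSO. CYP2C8 mRNA by qRT-PCR normalized to ACTB, GAPDH, POLR2A; bidirectional fit versus DMSO.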

CYP2C9 (gene 1559) = experiment: LTEA_HepaRG_CYP2C9: Life Technologies and Expression Analysis (LTEA) Assay for CYP2C9 using HepaRG (AID 2283484)
Method in brief: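 Differentiated human HepaRG cells in serum-free induction medium were exposed 48 h to chemicals in 8-point half-log series from 100 uM (0.5% DMSO), in duplicate. CYP2C9 mRNA was measured by qRT-PCR, normalized to ACTB/GAPDH/POLR2A, with bidirectional fitting versus DMSO.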

CYP2E1 (gene 1571) = experiment: LTEA_HepaRG_CYP2E1: Life Technologies and Expression Analysis (LTEA) Assay for CYP2E1 using HepaRG (AID 2283485)
Method in brief: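 Differentiated HepaRG cells were treated in duplicate for 48 h with chemicals in 0.5% DMSO, from 100 uM downward in half-log dilutions. RNA was then analysed by qRT-PCR for CYP2E1 induction or loss.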

CYP4A11 (gene 1579) = experiment: LTEA_HepaRG_CYP4A11: Life Technologies and Expression Analysis (LTEA) Assay for CYP4A11 using HepaRG (AID 2283486)
Method in brief: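 Human hepatic HepaRG cultures receive duplicate 48 h exposures across a concentration-response series topping at 100 uM. Expression changes in CYP4A11 are measured by qRT-PCR relative to DMSO controls.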

[6] = read-out: DNA damage-inducible transcript 3 (DDIT3), DDIT3 (gene 1649); experiment: LTEA_HepaRG_DDIT3: Life Technologies and Expression Analysis (LTEA) Assay for DNA damage-inducible transcript 3 (DDIT3) using HepaRG (AID 2283488)
Method in brief: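 Changes in DDIT3 transcript, in either direction relative to 0.5% DMSO vehicle, were quantified by TaqMan qRT-PCR after 48 h chemical exposure of HepaRG cells at 8 concentrations, maximum 100 uM.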

[7] = read-out: Pro-epidermal growth factor (Homo sapiens) (UniProt P01133); experiment: LTEA_HepaRG_EGF: Life Technologies and Expression Analysis (LTEA) Assay for Epidermal growth factor (EGF) using HepaRG (AID 2283489)
Method in brief: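 Concentration-response mRNA assay: HepaRG cells dosed 48 h (max 100 uM, 0.5% DMSO), EGF measured by qRT-PCR and normalized to ACTB/GAPDH/POLR2A.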

[8] = read-out: Early growth response protein 1 (EGR1) transcription factor, EGR1 (gene 1958); experiment: LTEA_HepaRG_EGR1: Life Technologies and Expression Analysis (LTEA) Assay for Early growth response protein 1 (EGR1) transcription factor using HepaRG (AID 2283490)
Method in brief: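 Differentiated HepaRG cells in serum-free induction medium exposed 48 hours, duplicate, to 8 half-log concentrations up to 100 uM in 0.5% DMSO. EGR1 mRNA measured by TaqMan qRT-PCR, normalized to ACTB, GAPDH, POLR2A; bidirectional fit versus DMSO.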

[9] = read-out: Ezrin (EZR), EZR (gene 7430); experiment: LTEA_HepaRG_EZR: Life Technologies and Expression Analysis (LTEA) Assay for Ezrin (EZR) using HepaRG (AID 2283491)
Method in brief: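 EZR transcript levels came from Fluidigm qRT-PCR and were normalized to three housekeeping genes after 48 h chemical exposure of HepaRG cells. Dosing used an 8-point half-log series with a 100 uM top concentration in 0.5% DMSO, tested in duplicate; both directions were fitted versus vehicle.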

[10] = read-out: Cytochrome P450 3A7 (Homo sapiens) (UniProt P24462); experiment: LTEA_HepaRG_CYP3A7: Life Technologies and Expression Analysis (LTEA) Assay for CYP3A7 using HepaRG (AID 2283492)
Method in brief: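 qRT-PCR of CYP3A7 in HepaRG lysates after 48 h treatment; concentration-response (8 points, max 100 uM) analysed bidirectionally relative to 0.5% DMSO controls.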

CYP3A5 (gene 1577) = experiment: LTEA_HepaRG_CYP3A5: Life Technologies and Expression Analysis (LTEA) Assay for CYP3A5 using HepaRG (AID 2283493)
Method in brief: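 mRNA induction or loss of CYP3A5 assessed in HepaRG after 48 h dosing, 100 uM top concentration, duplicate wells; TaqMan qRT-PCR with ACTB, GAPDH, POLR2A normalization; 0.5% DMSO as negative control.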

[11] = read-out: Fatty Acid-Binding Protein 1 (FABP1), FABP1 (gene 2168); experiment: LTEA_HepaRG_FABP1: Life Technologies and Expression Analysis (LTEA) Assay for Fatty Acid-Binding Protein 1 (FABP1) using HepaRG (AID 2283494)
Method in brief: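 Differentiated human HepaRG cells exposed 48 h in serum-free induction medium to eight half-log concentrations up to 100 uM (0.5% DMSO), duplicate. FABP1 mRNA by qRT-PCR, normalised to ACTB, GAPDH, POLR2A; bidirectional fitting against DMSO.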

[12] = read-out: Cytochrome P450 4A22 (Homo sapiens) (UniProt Q5TCH4); experiment: LTEA_HepaRG_CYP4A22: Life Technologies and Expression Analysis (LTEA) Assay for Cytochrome P450 4A22 (CYP4A22) using HepaRG (AID 2283495)
Method in brief: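 Concentration-response (8 points, max 100 uM, 0.5% DMSO) in human HepaRG liver cells after 48 h exposure. CYP4A22 mRNA by TaqMan qRT-PCR with housekeeping-gene normalization.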

Measured: AC50

Sequence of Cytochrome P450 2C19 (Homo sapiens) (P33261 whole entry, looked up): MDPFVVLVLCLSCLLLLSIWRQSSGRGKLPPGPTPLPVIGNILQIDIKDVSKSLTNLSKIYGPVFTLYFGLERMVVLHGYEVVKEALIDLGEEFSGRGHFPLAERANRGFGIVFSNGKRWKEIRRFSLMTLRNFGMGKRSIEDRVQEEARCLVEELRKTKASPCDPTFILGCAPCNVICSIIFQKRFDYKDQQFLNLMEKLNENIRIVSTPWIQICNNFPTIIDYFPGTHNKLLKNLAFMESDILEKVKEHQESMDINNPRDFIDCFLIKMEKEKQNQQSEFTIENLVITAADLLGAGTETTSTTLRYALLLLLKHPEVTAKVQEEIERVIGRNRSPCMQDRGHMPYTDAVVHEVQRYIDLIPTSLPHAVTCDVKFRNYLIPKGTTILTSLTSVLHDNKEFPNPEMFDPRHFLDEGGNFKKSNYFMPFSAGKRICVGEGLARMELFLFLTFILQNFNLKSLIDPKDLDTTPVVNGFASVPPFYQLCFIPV
Sequence of Cytochrome P450 3A7 (Homo sapiens) (P24462 whole entry, looked up): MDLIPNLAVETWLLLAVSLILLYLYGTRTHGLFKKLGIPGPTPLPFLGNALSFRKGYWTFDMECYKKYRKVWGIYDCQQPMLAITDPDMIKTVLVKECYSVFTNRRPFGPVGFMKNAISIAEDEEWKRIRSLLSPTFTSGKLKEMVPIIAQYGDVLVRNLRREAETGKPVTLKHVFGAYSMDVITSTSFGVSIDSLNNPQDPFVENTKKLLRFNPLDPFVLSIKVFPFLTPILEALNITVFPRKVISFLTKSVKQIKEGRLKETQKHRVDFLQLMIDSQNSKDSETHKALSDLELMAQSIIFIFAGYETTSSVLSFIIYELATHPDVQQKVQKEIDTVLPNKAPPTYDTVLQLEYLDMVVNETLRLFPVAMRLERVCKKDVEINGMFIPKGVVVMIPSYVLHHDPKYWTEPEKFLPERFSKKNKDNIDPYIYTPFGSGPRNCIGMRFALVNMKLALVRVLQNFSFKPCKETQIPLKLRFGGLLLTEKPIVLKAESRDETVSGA

CCC(C)(c1ccc(O)cc1)c1ccc(O)cc1
active: [2] 89.2 µM
inactive: all other assays above

CCCCCCCCOC(=O)c1ccccc1C(=O)OCCCCCCCC
active: [4] 16.3 µM
inactive: all other assays above

Cc1ccccc1CO[C@@H]1C[C@@]2(C(C)C)CC[C@]1(C)O2
active: [2] 76.3 µM | [4] 15.9 µM | [5] 32.5 µM | CYP2C8 (gene 1558) 50 µM | CYP2E1 (gene 1571) 50 µM
inactive: all other assays above

C[C@]12CCC(=O)C=C1CC[C@@H]1[C@@H]2CC[C@]2(C)C(=O)CC[C@@H]12
active: [1] 50 µM | [2] 50 µM | [5] 10.4 µM | CYP2E1 (gene 1571) 1.16 µM | CYP4A11 (gene 1579) 85.7 µM | CYP3A5 (gene 1577) 50 µM | [11] 12.5 µM | [12] 72.7 µM
inactive: all other assays above

ClC1=C(Cl)[C@]2(Cl)[C@@H]3[C@H]4C[C@H]([C@@H]5O[C@H]45)[C@@H]3[C@@]1(Cl)C2(Cl)Cl
active: [4] 1.01 µM | [5] 2.63 µM | CYP2E1 (gene 1571) 22.6 µM | CYP4A11 (gene 1579) 24.6 µM | [6] 50 µM | [10] 2.94 µM | [11] 1.86 µM | [12] 32.5 µM
inactive: all other assays above

Oc1c(Cl)c(Cl)c(Cl)c(Cl)c1Cl
active: [1] 4.97 µM | Caspase-3 (Homo sapiens) 6.5 µM | [2] 3.83 µM | [3] 6.64 µM | [4] 3.43 µM | [5] 4.27 µM | CYP2C8 (gene 1558) 4.44 µM | CYP2C9 (gene 1559) 3.08 µM | CYP2E1 (gene 1571) 1.94 µM | CYP4A11 (gene 1579) 4.37 µM | [6] 11.7 µM | [7] 25.5 µM | [8] 8.53 µM | [9] 1.58 µM | [10] 4.85 µM | CYP3A5 (gene 1577) 10.6 µM | [11] 2.35 µM | [12] 3.87 µM

O=C(NC(=O)c1c(F)cccc1F)Nc1cc(Cl)c(OC(F)(F)C(F)F)c(Cl)c1
active: [2] 3.63 µM | CYP2E1 (gene 1571) 11.6 µM | [11] 25.1 µM
inactive: all other assays above

CCOP(=S)(OCC)SCSC(C)(C)C
active: CYP2E1 (gene 1571) 28.8 µM | [10] 16.5 µM | CYP3A5 (gene 1577) 2.83 µM | [11] 50 µM
not listed: [9]
inactive: all other assays above

O=NN(c1ccccc1)c1ccccc1
active: [1] 78.2 µM | [2] 50 µM | [4] 10.6 µM | [5] 7.3 µM | CYP2C9 (gene 1559) 0.273 µM | CYP4A11 (gene 1579) 50 µM | [12] 50 µM
inactive: all other assays above

CC(C)(O)C(=O)Nc1ccc([N+](=O)[O-])c(C(F)(F)F)c1
active: [1] 0.0296 µM | [2] 0.0406 µM | [3] 0.0142 µM | [4] 44.3 µM | CYP2E1 (gene 1571) 37.1 µM | CYP4A11 (gene 1579) 42 µM | [7] 0.0411 µM | [8] 0.0388 µM | [11] 25 µM
inactive: Caspase-3 (Homo sapiens) | [5] | CYP2C8 (gene 1558) | CYP2C9 (gene 1559) | [9] | [10] | CYP3A5 (gene 1577) | [12]

CO/C=C(/C(=O)OC)c1ccccc1COc1cccc(C(F)(F)F)n1
inactive: [1] | Caspase-3 (Homo sapiens) | [3] | [8]
active: [2] 7.53 µM | [4] 7.13 µM | [5] 8.79 µM | CYP2C8 (gene 1558) 8.74 µM | CYP2C9 (gene 1559) 8.81 µM | CYP2E1 (gene 1571) 3.61 µM | CYP4A11 (gene 1579) 3.9 µM | [6] 8.83 µM | [7] 50 µM | [9] 5.1 µM | [10] 3.4 µM | CYP3A5 (gene 1577) 12.1 µM | [11] 5.35 µM | [12] 5.06 µM

CCOC(=O)C(O)(c1ccc(Cl)cc1)c1ccc(Cl)cc1
active: [2] 66.5 µM | [4] 69.1 µM | CYP2C8 (gene 1558) 21.6 µM | CYP2E1 (gene 1571) 30.4 µM | CYP4A11 (gene 1579) 20.4 µM | [10] 50 µM | [12] 50 µM
inactive: all other assays above

Cc1cc2c3c(c1)C(c1ccccc1)=N[C@@H](NC(=O)c1ccncc1)C(=O)N3CC2
active: [2] 23.1 µM | [5] 3.58 µM | CYP2E1 (gene 1571) 17.9 µM | CYP4A11 (gene 1579) 40.4 µM | [6] 75.6 µM | [9] 50 µM | [10] 12.2 µM | [11] 50 µM | [12] 36 µM
inactive: all other assays above
